Only some compounds are listed: those with a hit (about 4.1% of all), similar ones and a draw of the others.
DAX1 inh-1: DAX1 (NR0B1) inhibition, primary screen. HEK293T StAR-luciferase reporter, SF-1/DAX-1 repression relief. inhibition, % at 6.8 µM. actives 1.1% (n = 370,000);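 active = inhibition above the mean over all tested compounds plus 3 SD, cut at about 3.6% in these data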;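 note: higher inhibition means more luminescence from relief of DAX-1 repression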
hgDAF12 agonist: activates the H. glycines DAF-12 receptor ligand-binding domain; HEK293 GAL4-hgDAF12 UAS-luciferase reporter, agonist luminescence; normalized to butyrate control; activation, % at 6.8 µM; actives 1.8% (n = 370,000);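 active = activation above a cutoff set at the mean of all screened compounds plus 3 SD, cut at about 10% in these data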
DAX1 inh-2: inhibits human nuclear receptor DAX1; HEK293 Gal4-DAX1 luciferase reporter, luminescence; inhibition, % at 6.75 µM; actives 0.99% (n = 340,000); AID 504766;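 active = inhibition above the mean over all tested compounds plus 3 SD, cut at about 4.2% in these data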;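 note: inhibition shows as a rise in luminescence from relieved DAX1 repression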
Target sequence (P51843 207-470 limits assumed): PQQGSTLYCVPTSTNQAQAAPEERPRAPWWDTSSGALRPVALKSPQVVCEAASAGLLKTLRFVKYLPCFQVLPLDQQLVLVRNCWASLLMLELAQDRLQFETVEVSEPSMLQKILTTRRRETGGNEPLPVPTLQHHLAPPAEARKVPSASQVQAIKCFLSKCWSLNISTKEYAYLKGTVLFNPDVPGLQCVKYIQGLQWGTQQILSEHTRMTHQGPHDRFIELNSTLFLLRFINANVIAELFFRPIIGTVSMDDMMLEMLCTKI
ssDAF12 agonist: S. stercoralis DAF-12 activation, primary screen | HEK293 ssDAF-12/GRIP1 lit1-tk-luc reporter, luminescence; % of 3 µM dafachronic acid response | actives 1% (n = 370,000) | activation, % at 6.8 µM;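 active = activation above the mean over all tested compounds plus 3 SD, cut at about 0.9% in these data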
hcDAF12 agonist: activators of H. contortus DAF-12 nuclear receptor. HEK293 hcDAF-12 lit1-tk-luc reporter, luminescence; 0% DMSO, 100% Δ7-dafachronic acid. activation, % at 6.8 µM. actives 1.4% (n = 370,000);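 active = activation above the mean of all tested compounds plus 3 SD, cut at about 5.5% in these data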
Numbers stand for hits.

What do the screens show for `CNC(=O)c1csc(-c2cccs2)n1`?
DAX1 inh-1: inactive; hgDAF12 agonist: inactive; DAX1 inh-2: inactive; ssDAF12 agonist: inactive; hcDAF12 agonist: inactive

What do the screens show for `O=C(COc1ccc(F)c(Cl)c1)N[C@H]1CCCN(CC2CC2)C1`?
hgDAF12 agonist: inactive; ssDAF12 agonist: inactive; hcDAF12 agonist: inactive

Results for O=C1C(=NO)CCc2ccccc21 ?
DAX1 inh-1: inactive; hgDAF12 agonist: inactive; DAX1 inh-2: inactive; ssDAF12 agonist: 1.3; hcDAF12 agonist: inactive

How did CCNC(=O)O/N=C(\C)c1sc(-c2ccc(Cl)cc2)nc1C do in these assays?
DAX1 inh-1: inactive; hgDAF12 agonist: 11; DAX1 inh-2: inactive; ssDAF12 agonist: inactive; hcDAF12 agonist: inactive

What do the screens show for `CCOc1cc(/C=C2/SC(=S)N(Cc3ccccc3)C2=O)ccc1O`?
DAX1 inh-1: inactive; hgDAF12 agonist: inactive; DAX1 inh-2: inactive; ssDAF12 agonist: inactive; hcDAF12 agonist: 6.4

What do the screens show for `COc1ccccc1N1CCN(/N=C/C=C\c2ccco2)CC1`?
DAX1 inh-1: 4.1; hgDAF12 agonist: inactive; DAX1 inh-2: inactive; ssDAF12 agonist: inactive; hcDAF12 agonist: inactive

Results for CCC(C)(C(=O)NC1CCCCC1)N(C(=O)c1ccccn1)c1ccccc1 (centres undefined) ?
DAX1 inh-1: inactive; hgDAF12 agonist: inactive; DAX1 inh-2: inactive; ssDAF12 agonist: inactive; hcDAF12 agonist: inactive

What do the screens show for `CC1=CC(=O)C(C(C)C)=C/C1=N\OC(=O)c1cccc2nc(C)oc12`?
DAX1 inh-1: inactive; hgDAF12 agonist: inactive; DAX1 inh-2: inactive; ssDAF12 agonist: inactive; hcDAF12 agonist: 5.7

What do the screens show for `NC(=O)Nc1ccccc1C(=O)N1CCC(O)(c2ccc(Cl)cc2)CC1`?
DAX1 inh-2: 5.4

Results for Cc1cccc(OCC(=O)N/N=C/c2ccc3c(c2)OCO3)c1 ?
DAX1 inh-1: inactive; hgDAF12 agonist: inactive; DAX1 inh-2: inactive; ssDAF12 agonist: 1.2; hcDAF12 agonist: inactive

What do the screens show for `Cc1cc(C2=NNC(=Nc3ccccc3)SC2)c(C)n1C`?
DAX1 inh-1: inactive; hgDAF12 agonist: inactive; DAX1 inh-2: 5.4; ssDAF12 agonist: inactive; hcDAF12 agonist: inactive

How did CCN1C(=O)CCN(C2CCCC2)c2nc(Nc3ccc(C(=O)NC4CCN(C)CC4)cc3OC)ncc21 do in these assays?
DAX1 inh-1: inactive; hgDAF12 agonist: inactive; DAX1 inh-2: 8.2; ssDAF12 agonist: inactive; hcDAF12 agonist: inactive

What do the screens show for `O=C(NCCc1ccccc1)OCc1cn(Cc2ccc(F)cc2)nn1`?
DAX1 inh-1: inactive; hgDAF12 agonist: inactive; ssDAF12 agonist: inactive; hcDAF12 agonist: inactive

What do the screens show for `CN(Cc1nc(-c2cccc(Cl)c2)no1)C1CCOCC1`?
DAX1 inh-1: inactive; hgDAF12 agonist: 12; DAX1 inh-2: inactive; ssDAF12 agonist: inactive; hcDAF12 agonist: inactive

Results for COc1cc(-c2csc(C)n2)ccc1O ?
DAX1 inh-1: inactive; hgDAF12 agonist: inactive; DAX1 inh-2: 4.3; ssDAF12 agonist: inactive; hcDAF12 agonist: inactive

How did COc1ccc(CN2C(=O)COc3ccccc3C2c2nnnn2C2CCCCC2)cc1 (centres undefined) do in these assays?
DAX1 inh-1: inactive; hgDAF12 agonist: inactive; ssDAF12 agonist: inactive; hcDAF12 agonist: inactive

Results for CC(=O)CC[C@H]1CC[C@]2(CCCN(C(=O)c3ccno3)C2)O1 ?
DAX1 inh-1: inactive; hgDAF12 agonist: inactive; ssDAF12 agonist: inactive; hcDAF12 agonist: inactive

Results for CCOC(=O)COc1c(Br)cc(/C=C2\SC(=O)N(CC(=O)N3CCCC3)C2=O)cc1OC ?
DAX1 inh-1: inactive; hgDAF12 agonist: inactive; DAX1 inh-2: 4.7; ssDAF12 agonist: inactive; hcDAF12 agonist: inactive

How did c1ccc2c(c1)CCCN2Cc1nnnn1CC1CCCO1 (centres undefined) do in these assays?
DAX1 inh-1: inactive; hgDAF12 agonist: inactive; DAX1 inh-2: inactive; ssDAF12 agonist: inactive; hcDAF12 agonist: inactive

Results for Cn1ccs/c1=N\C(=O)Nc1ccccc1 ?
DAX1 inh-1: inactive; hgDAF12 agonist: 12; DAX1 inh-2: inactive; ssDAF12 agonist: inactive; hcDAF12 agonist: inactive

What do the screens show for `CC(SCc1ccccc1)C(=O)Nc1ccccc1-c1ccccc1` (centres undefined)?
DAX1 inh-1: inactive; hgDAF12 agonist: inactive; DAX1 inh-2: inactive; ssDAF12 agonist: inactive; hcDAF12 agonist: 6.1

What do the screens show for `O=C(NCC1CCN(C(=O)C(=O)c2cc3ccccc3o2)CC1)c1ccncc1`?
DAX1 inh-1: inactive; hgDAF12 agonist: inactive; ssDAF12 agonist: inactive; hcDAF12 agonist: inactive

What do the screens show for `O=C(CSc1cccc2cccnc12)OCC(=O)c1ccccc1`?
DAX1 inh-1: inactive; hgDAF12 agonist: inactive; DAX1 inh-2: 4.5; ssDAF12 agonist: inactive; hcDAF12 agonist: inactive

What do the screens show for `C[C@H]1CN([C@@H](C)CO)S(=O)(=O)c2ccc(Br)cc2O[C@H]1CN(C)C(=O)Cc1ccccn1`?
DAX1 inh-1: inactive; hgDAF12 agonist: inactive; DAX1 inh-2: inactive; ssDAF12 agonist: inactive; hcDAF12 agonist: inactive

How did COC(=O)c1cnn(-c2ccccc2)c1C(OC)OC do in these assays?
DAX1 inh-1: inactive; hgDAF12 agonist: inactive; DAX1 inh-2: 4.5; ssDAF12 agonist: inactive; hcDAF12 agonist: inactive

How did O=[N+]([O-])c1ccc(O)c(Nc2ncnc3ccccc23)c1 do in these assays?
DAX1 inh-1: inactive; hgDAF12 agonist: inactive; DAX1 inh-2: inactive; ssDAF12 agonist: 1.1; hcDAF12 agonist: inactive

Results for NC1=NC(=O)/C(=C/c2ccccc2OS(=O)(=O)c2ccccc2)S1 ?
DAX1 inh-1: inactive; hgDAF12 agonist: inactive; DAX1 inh-2: inactive; ssDAF12 agonist: inactive; hcDAF12 agonist: inactive

What do the screens show for `O=C(N/N=C/c1cc([N+](=O)[O-])c(N2CCOCC2)cc1N1CCOCC1)c1cccnc1`?
DAX1 inh-1: inactive; hgDAF12 agonist: inactive; DAX1 inh-2: inactive; ssDAF12 agonist: inactive; hcDAF12 agonist: inactive

What do the screens show for `CCN(CC)c1ccc2cc(C(C)=O)c(=O)oc2c1`?
DAX1 inh-1: inactive; hgDAF12 agonist: inactive; DAX1 inh-2: inactive; ssDAF12 agonist: inactive; hcDAF12 agonist: inactive

What do the screens show for `O=C1c2ccccc2CCC12N=NCC2c1ccc(Br)cc1` (centres undefined)?
DAX1 inh-1: inactive; hgDAF12 agonist: inactive; DAX1 inh-2: inactive; ssDAF12 agonist: inactive; hcDAF12 agonist: inactive

Results for COc1ccc(NC(=O)c2cc(-c3ccc(F)cc3C)n[nH]2)cc1OC ?
DAX1 inh-1: inactive; hgDAF12 agonist: inactive; ssDAF12 agonist: inactive; hcDAF12 agonist: inactive
